Source: PubChem BioAssay (Tox21)
Records with an inconclusive call do not appear. Active and inactive are the calls of the source. Unless noted, calls come from the whole dose curve; as a rule, active = well fitted curve in the direction sought with a large enough effect in the repeat runs; inconclusive = weak or mixed curves; inactive = no such curve, though single readings can be large; an effect the other way counts as inactive or inconclusive.

Key:
[1] = target: Thyrotropin-releasing hormone receptor (Homo sapiens) (UniProt P34981); experiment: qHTS assay to identify small molecule agonists of the thyrotropin-releasing hormone receptor (TRHR) signaling pathway (AID 1346891; calls by dose curve;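 note: HEK293 cells expressing TRHR with calcium dye readout; series mostly up to about 58 µM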)
Thyrotropin-releasing hormone receptor (Homo sapiens), sequence (P34981 whole entry, looked up): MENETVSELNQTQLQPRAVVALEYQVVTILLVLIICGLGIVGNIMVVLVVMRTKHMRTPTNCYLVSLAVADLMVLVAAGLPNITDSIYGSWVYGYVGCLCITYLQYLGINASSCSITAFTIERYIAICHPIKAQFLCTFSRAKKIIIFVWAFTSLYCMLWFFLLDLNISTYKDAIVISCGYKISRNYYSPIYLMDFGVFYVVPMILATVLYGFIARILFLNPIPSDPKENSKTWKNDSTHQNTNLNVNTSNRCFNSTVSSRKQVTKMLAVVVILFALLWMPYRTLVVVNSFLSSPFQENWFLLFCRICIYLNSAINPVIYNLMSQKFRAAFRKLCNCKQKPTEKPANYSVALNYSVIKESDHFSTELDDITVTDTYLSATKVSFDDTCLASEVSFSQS
Outline: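 Overnight-plated (18 h, 37 °C, 5% CO2) TRHR-Hek293 cells; 2 h calcium dye at 37 °C; compound in DMSO; 3-min kinetic fluorescence read.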

[2] = Human pregnane X receptor (PXR) small molecule agonists, qHTS cell viability counter screen (AID 1346977); note: nearly all actives have a fitted effect of over 50% in size
Outline: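 After a 5hr pre-incubation, PXR-Luc HepG2 cells received compounds plus positive control in DMSO and were kept 24hr at 37C. Cell viability was quantified by fluorescence from CellTiter-Fluor added for the final hour.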

[3] = Caspase-3/7 induction in HepG2 cells by small molecules, qHTS assay (AID 1346978); note: nearly all actives have a fitted effect of over 15% in size
Outline: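 Wild-type HepG2 cells (2,000/well) were settled 5 h at 37 C, 5% CO2, then exposed to compounds in DMSO for 17 h. Caspase-3/7 activity was read by luminescence 30 min after adding Caspase-Glo 3/7 reagent at room temperature.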

[4] = Caspase-3/7 induction in CHO-K1 cells by small molecules, qHTS assay (AID 1346980); note: nearly all actives have a fitted effect of over 15% in size
Outline: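 Wild-type cells were seeded at 1,500 per well and settled 5 hr at 37 C, 5% CO2, then exposed to DMSO-dissolved compounds for 17 hr. Caspase-Glo 3/7 reagent was added, and luminescence was read after 30min at room temperature.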

[5] = target: Nuclear receptor subfamily 1 group I member 2 (Homo sapiens) (UniProt O75469); experiment: Human pregnane X receptor (PXR) small molecule agonists, qHTS assay (AID 1346982); note: nearly all actives have a fitted effect of over 35% in size; note: potency is the fitted concentration of half-maximal effect
Nuclear receptor subfamily 1 group I member 2 (Homo sapiens), sequence (O75469 whole entry, looked up): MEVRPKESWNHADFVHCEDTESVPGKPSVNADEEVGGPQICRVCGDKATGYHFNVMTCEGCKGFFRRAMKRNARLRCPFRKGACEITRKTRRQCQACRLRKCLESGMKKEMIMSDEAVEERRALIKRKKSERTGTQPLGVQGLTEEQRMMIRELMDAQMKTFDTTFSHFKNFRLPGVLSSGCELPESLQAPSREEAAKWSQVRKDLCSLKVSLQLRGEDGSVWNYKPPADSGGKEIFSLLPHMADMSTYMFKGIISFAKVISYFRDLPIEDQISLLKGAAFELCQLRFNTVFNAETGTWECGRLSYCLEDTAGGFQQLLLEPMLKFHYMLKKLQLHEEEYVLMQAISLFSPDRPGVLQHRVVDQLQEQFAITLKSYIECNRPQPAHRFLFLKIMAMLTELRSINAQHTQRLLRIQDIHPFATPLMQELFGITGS
Outline: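 We seeded PXR-Luc HepG2 cells in assay medium containing 5% charcoal-stripped FBS, added compounds 5 hr later, incubated 24 hr, and read luminescence with ONE-Glo reagent.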

[6] = Caspase-3/7 induction in CHO-K1 cells by small molecules, qHTS cell viability counter screen (AID 1346979); note: nearly all actives have a fitted effect of over 35% in size
Outline: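 Multiplexed with Caspase-Glo 3/7 in CHO-K1 cells, this counter screen added CellTiter-Fluor after 16hr of compound exposure and recorded fluorescence 1hr later.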

[7] = Caspase-3/7 induction in HepG2 cells by small molecules, qHTS cell viability counter screen (AID 1346981); note: series mostly up to about 92 µM; nearly all actives have a fitted effect of over 30% in size
Outline: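 Multiplexed with the caspase-3/7 assay: HepG2 cells, 16 hr compound treatment, CellTiter-Fluor viability detection by fluorescence.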

[8] = target: Nuclear receptor subfamily 1 group I member 2 (Rattus norvegicus) (UniProt Q9R1A7); experiment: Rat pregnane X receptor (rPXR) activation by small molecules, qHTS assay (AID 1346983); settings: rPXR luciferase reporter cells, One-Glo luminescence, 24 h; max activation: stronger effect = higher value; note: nearly all actives have a fitted effect of over 20% in size; note: potency is the fitted concentration of half-maximal effect
Nuclear receptor subfamily 1 group I member 2 (Rattus norvegicus), sequence (Q9R1A7 whole entry, looked up): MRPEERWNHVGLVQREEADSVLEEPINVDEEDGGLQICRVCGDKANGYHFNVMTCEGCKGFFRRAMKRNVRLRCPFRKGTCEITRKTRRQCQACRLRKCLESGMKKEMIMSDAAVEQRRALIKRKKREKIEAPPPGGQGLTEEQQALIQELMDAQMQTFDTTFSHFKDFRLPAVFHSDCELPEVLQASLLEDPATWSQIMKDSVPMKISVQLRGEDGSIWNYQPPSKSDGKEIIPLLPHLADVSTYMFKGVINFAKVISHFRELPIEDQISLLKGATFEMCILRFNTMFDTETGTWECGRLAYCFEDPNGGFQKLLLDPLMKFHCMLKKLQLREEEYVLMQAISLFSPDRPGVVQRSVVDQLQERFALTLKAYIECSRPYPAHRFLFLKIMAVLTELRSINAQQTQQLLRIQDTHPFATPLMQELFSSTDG
Outline: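 Cell-based rPXR luciferase reporter assay, 2,000 cells per well, rested 5hr at 37 C before compound addition in DMSO, then 24 hr at 37 C. One-Glo reagent was added and luminescence read after 30 min at room temperature.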

[9] = target: Nuclear receptor subfamily 1 group I member 2 (Homo sapiens) (UniProt O75469); experiment: CYP3A4 induction through human pregnane X receptor (PXR) by small molecules, qHTS assay (AID 1346984); note: nearly all actives have a fitted effect of over 40% in size
Outline: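 qHTS, concentration-response format: HepG2 DPX-2 line, PXR/CYP3A4-luc. Exposure 24 h, 37C. Substrate Luciferin-IPA 3uM final, 3 h. Detection One-Glo, 30 min RT.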

[10] = target: Nuclear receptor subfamily 1 group I member 2 (Homo sapiens) (UniProt O75469); experiment: Human pregnane X receptor (PXR) activation by small molecules, qHTS assay (AID 1346985); note: nearly all actives have a fitted effect of over 40% in size
Outline: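 DPX-2 cells (HepG2 co-transfected with a PXR response element and a CYP3A4-promoter luciferase construct) were seeded at 2,000 per well, rested 5 hr at 37C, then exposed to DMSO-dissolved compounds for 24 hr. Activation was read as luciferase luminescence.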
% is set by controls: 0 for no effect and ±100 for the full control effect.

CCn1c(=O)c2c(nc(/C=C/c3ccc(OC)c(OC)c3)n2C)n(CC)c1=O
active: Potency [5] 26.6 µM
inactive: outcome [1] | Potency [2] | outcome [3] | outcome [4]

CC12CCC(CC1=O)C2(C)C (stereo not given)
inactive: outcome [1] | Potency [2] | Potency [6] | outcome [4] | outcome [7] | Potency [5]

O=C(O)Cc1cc(I)c(Oc2cc(I)c(O)c(I)c2)c(I)c1
inactive: outcome [1] | Potency [2] | outcome [3] | outcome [4]
active: Potency [5] 37.8 µM

OCC(O)[C@@H](O)[C@H](O)[C@H](O)CO[C@H]1O[C@H](CO)[C@@H](O)[C@H](O)[C@H]1O (stereo not given in full)
inactive: outcome [1] | Potency [2] | Potency [6] | outcome [4] | outcome [7]

CN(C)CCOC(c1ccc(Cl)cc1)c1ccccn1 (stereo not given)
inactive: outcome [1] | Potency [2] | outcome [3] | Potency [6] | outcome [4] | Potency [5] | max activation [8] -0.352% | Potency [9]

[O-][N+](=Nc1ccccc1)c1ccccc1
inactive: outcome [1] | Potency [2] | outcome [3] | outcome [4] | outcome [7] | max activation [8] 13.9% | Potency [9] | Potency [10]
active: Potency [5] 21.7 µM

O=C(O)CCNC(=O)c1ccc(N=Nc2ccc(O)c(C(=O)O)c2)cc1
inactive: outcome [1] | Potency [2] | outcome [3] | outcome [4] | max activation [8] -1.98% | Potency [9] | Potency [10]

CCCCCC[C@@H](CCC)C(=O)O
inactive: outcome [1] | Potency [2] | outcome [3] | outcome [4] | outcome [7]

C=C(C)C(=O)OCCCCCCCCCCCCCCCCCC
inactive: activation [1] -0.148% [at 11.8 µM] | activity change, negative = cytotoxicity [2] -1.38% [at 19 µM] | activity change, negative = cytotoxicity [6] -0.104% [at 19 µM] | caspase-3/7 activation [4] 0.453% [at 19 µM] | activity change, negative = cytotoxicity [7] -0.0917% [at 19 µM] | activation [5] -0.119% [at 19 µM]

CC(C)[N+](C)(C)CC(O)COc1cccc2ccccc12 (stereo not given)
inactive: outcome [1] | Potency [2] | outcome [3] | Potency [6] | outcome [4] | Potency [5] | max activation [8] -2.92% | Potency [9] | Potency [10]

C[C@H]1O[C@@H](n2cc(F)c(=O)[nH]c2=O)[C@H](O)[C@@H]1O
inactive: outcome [1] | Potency [2] | outcome [3] | Potency [6] | outcome [4] | Potency [5] | max activation [8] -1.26% | Potency [9] | Potency [10]

CO
inactive: outcome [1] | Potency [2] | outcome [3] | Potency [6] | outcome [4] | max activation [8] -1.84%

CC(=O)N[C@@H](CCC(N)=O)C(=O)O
inactive: outcome [1] | Potency [2] | outcome [3] | Potency [6] | outcome [4] | Potency [5]

CCCCC=O
inactive: outcome [1] | Potency [2] | Potency [6] | outcome [4] | outcome [7] | Potency [5]

c1ccc2cnncc2c1
inactive: outcome [1] | Potency [2] | Potency [6] | outcome [4] | outcome [7] | Potency [5]

COC[C@H](c1ccc(C(F)(F)F)cc1)N1CCN(C2(C)CCN(C(=O)c3c(C)ncnc3C)CC2)C[C@H]1C
inactive: outcome [1] | Potency [2] | Potency [6] | outcome [4] | outcome [7] | Potency [5]

NC(=O)CCCCC1CCSS1 (stereo not given)
inactive: outcome [1] | Potency [2] | outcome [3] | Potency [6] | outcome [4] | Potency [5] | max activation [8] -4.58% | Potency [9] | Potency [10]

O=C(O)c1ccccc1-c1ccc(C(F)(F)F)cc1
inactive: outcome [1] | Potency [2] | outcome [3] | outcome [4] | outcome [7] | Potency [5] | max activation [8] -1.61% | Potency [9] | Potency [10]

CC1=CC(=O)CCC1
inactive: outcome [1] | Potency [2] | Potency [6] | outcome [4] | outcome [7] | Potency [5]

C=CC(=O)N1CCOCC1
inactive: outcome [1] | Potency [2] | outcome [3] | Potency [6] | outcome [4] | Potency [5]

COc1ccc(N=[N+]([O-])c2ccc(OC)cc2)cc1
active: Potency [5] 0.34 µM
inactive: outcome [1] | Potency [2] | outcome [3] | outcome [4]

Cc1ccc(N)cc1[N+](=O)[O-]
active: Potency [5] 10.9 µM
inactive: outcome [1] | Potency [2] | Potency [6] | outcome [4] | outcome [7]

CC(C)c1ccc2oc3nc(N)c(C(=O)O)cc3c(=O)c2c1
active: Potency [8] 4.47 µM
inactive: outcome [1] | Potency [2] | outcome [3] | Potency [6] | outcome [7] | Potency [9] | Potency [10]

CC(CCO)CCCC(C)(C)O (stereo not given)
inactive: outcome [1] | Potency [2] | outcome [3] | outcome [4] | outcome [7] | Potency [5]

CO[Si](CCCNCCC[Si](OC)(OC)OC)(OC)OC
inactive: outcome [1] | Potency [2] | outcome [3] | Potency [6] | outcome [4] | Potency [5]
